Most compounds without a hit are left out; they make up all but 2.4% or so of the library.
D2 antagonist: D2 dopamine receptor (human) antagonism; HEK293 TREx D2 cells, calcium flux, dopamine EC80; 340,000 tested, 2% active; P14416; AID 485344; inhibition, % at 10 µM; in the data active means inhibition above about 30%; inactive means below that, where a call was filed; further: 0% is about no effect
Target sequence (P14416 whole entry, looked up): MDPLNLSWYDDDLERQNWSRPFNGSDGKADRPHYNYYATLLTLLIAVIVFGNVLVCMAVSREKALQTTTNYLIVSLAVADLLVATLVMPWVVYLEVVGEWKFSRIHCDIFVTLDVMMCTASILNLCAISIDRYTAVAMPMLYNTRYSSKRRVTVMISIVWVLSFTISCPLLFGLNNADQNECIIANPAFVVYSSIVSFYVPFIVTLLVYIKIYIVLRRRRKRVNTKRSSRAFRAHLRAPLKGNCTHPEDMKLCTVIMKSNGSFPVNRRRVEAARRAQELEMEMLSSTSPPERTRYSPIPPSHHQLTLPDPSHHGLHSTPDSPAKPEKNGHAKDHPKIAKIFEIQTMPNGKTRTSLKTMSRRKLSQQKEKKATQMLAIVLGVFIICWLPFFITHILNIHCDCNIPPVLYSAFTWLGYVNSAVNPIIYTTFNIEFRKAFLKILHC
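Read-out: kinetic calcium fluorescence (1 cycle/s) in inducible HEK293 T-REx D2 cells after an EC80 dopamine addition that followed 180 s compound preincubation. Loss of the dopamine response indicates antagonism.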
D2 ag-1: activates the human D2 dopamine receptor; 360,000 tested, 0.084% active; DiscoveRx PathHunter D2 beta-arrestin, luminescence, 90 min; 100% = 57 uM dopamine signal; P14416; activation, % (test concentration not listed); in the data active means activation above about 40%
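Agonist mode: compounds alone added to overnight-plated D2 PathHunter cells for 90 min at 37 C, with 57 uM final dopamine (EC100) defining full response. Beta-arrestin recruitment detected by chemiluminescent reagent, read after 1 h at ambient temperature.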
D2 ag-2: agonists of human D2 dopamine receptor | P14416 | HEK293 T-REx D2 cells, calcium flux agonist mode | activation, % at 2 µM | 340,000 tested, 0.53% active | AID 485358;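 active means activation over 3 SD above normal in the single-dose calcium agonist read, cut at about 30% in these data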; further: 0% is about no effect
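Agonism scored from kinetic calcium signal (1 read/sec, 180 s) following compound pin transfer, after a 10 s baseline. Cells: HEK293 Trex line expressing inducible D2 receptor coupled to calcium, dye-loaded after overnight culture at 30 C.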
D2 PAM-1: human D2 receptor positive allosteric modulation; potentiation, % (test concentration not listed); AID 624464; 360,000 tested, 0.23% active; P14416; DiscoveRx D2 beta-arrestin cells, luminescence, 90 min; 100% = 57 uM dopamine signal; in the data active means potentiation above about 50%
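D2 cells co-treated with compound plus 50 nM dopamine (EC20) for 90 min at 37 deg C to detect potentiation. Beta-arrestin recruitment was read as enzyme-fragment luminescence after 1 h at ambient temperature. Full response was set by 57 uM dopamine.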
D2 PAM-2: positive allosteric modulators of human D2 dopamine receptor; AID 485347; HEK293 T-REx D2, calcium flux, EC20 dopamine potentiation; 340,000 tested, 0.34% active; potentiation, % at 10 µM; P14416;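 active means potentiation over 3 SD above the plate norm, cut at about 30% in these data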; further: 0% is about no effect
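Cells plated with tetracycline inducer and held overnight at 30 C; calcium dye loaded 30–90 min at room temperature; baseline taken, compound added and read 180 s; EC20 dopamine then added and read 180 s.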
Numbers without * were called inactive; ? = inconclusive; . = no result given.

SMILES	D2 antagonist	D2 ag-1	D2 ag-2	D2 PAM-1	D2 PAM-2
CCOc1ccccc1N1CCN(C(=O)c2ccc(-c3ccc(OC(C)=O)cc3)cc2)CC1	31*	-1	-2	-4	0
CCc1ccccc1NC(=O)C1CCCN(c2ncnc3onc(C)c23)C1 (centres undefined)	.	.	0	.	-13
Cc1ccc(-c2nnn(CC(=O)NCCc3ccc4c(c3)OCO4)n2)cc1	31*	-1	2	-2	-1
Cc1cccc(NC(=S)N(CCCN2CCOCC2)C(C)c2cc3ccccc3o2)c1 (centres undefined)	35*	-7	0	-17	-10
CCc1ccc(C(=O)NNC(=O)Cn2c(=O)cnc3ccccc32)cc1	-12	-3	0	-3	6
O=C(O)c1cc(=O)n(Cc2ccccc2)c(=O)[nH]1	9	0	1	-8	12
COc1ccc(Cn2nnnc2C(C(C)C)N2CCN(c3ccccc3OC)CC2)cc1 (centres undefined)	53*	-1	0	-4	-9
Cc1nn(C)c2ncc(C(=O)c3ccccc3O)cc12	48*	-1	0	5	13
Cc1cccnc1NC(=O)CCc1c[nH]c2ccccc12	31*	1	0	1	5
O=C(COc1ccc2c(c1)OCO2)Nc1ccc2c(c1)oc1ccccc12	37*	2	0	9	-5
CCc1cc(C(=O)OC)c(NC(=O)CC2SC(N)=NC2=O)s1 (centres undefined)	31*	-5	-1	-3	9
Cc1cc(NC(=O)CCCn2c(C)c3cnn(-c4ccccc4)c(=O)c3c2C)ccc1Br	.	.	0	.	15
Cc1cc(C)n(-c2nc(C)c(C)c(=O)n2CC(=O)Nc2ccc(Cl)c(Cl)c2)n1	.	.	-4	.	-4
COc1ccccc1C(=O)NC(=O)Nc1ccc(-n2nc(C(F)(F)F)cc2C(F)(F)F)cc1	.	.	0	.	-2
O=c1c(O)c(-c2cccs2)oc2ccccc12	-29	2	42*	6	1
Cc1cccc(NC(=O)CCNS(=O)(=O)c2cccc3nonc23)c1C	31*	4	0	-1	-6
Cc1ccc(OCc2nc(-c3ccc(C(=O)N4CCN(c5cccc(C(F)(F)F)c5)CC4)cc3)oc2C)cc1	.	.	.	.	0
COc1ccccc1NC(=O)N(Cc1cccs1)Cc1cc2cc3c(cc2[nH]c1=O)OCO3	36*	5	0	-2	-15
Cc1ccccc1CS(=O)(=O)CCC(=O)NCCCN1CCN(c2ccccc2F)CC1	55*	5	43*	-28	-25
CCOc1ccc2nc(N3CCN(C(=O)c4ccco4)CC3)sc2c1	.	.	.	.	2
CC(=O)c1sc(NC(=O)c2c(-c3ccccc3)c(-c3ccccc3)nn(C)c2=O)nc1C	.	.	0	.	0
Oc1ccc(N=Nc2ccccc2)cc1	33*	-3	0	-11	5
CC(=O)c1ccc(NS(=O)(=O)c2cc(-c3cc(C)no3)ccc2C)cc1	.	.	0	.	-2
Cc1ccc(SCC(=O)OCC(=O)N(C)CC(=O)Nc2ccc(F)cc2)cc1C	38*	0	12	10	6
CCOC(=O)c1c(NC(=S)NCc2ccccc2)sc2c1CCN(C(=O)OCC)C2	18	-8	0	-4	6
SMILES	D2 antagonist	D2 ag-1	D2 ag-2	D2 PAM-1	D2 PAM-2
Cn1c(CC(=O)Nc2ccc(Cl)c(Cl)c2)nnc1SCC(=O)Nc1nccs1	-26	-1	0	-5	8
CC(C)(C)NC(=O)c1ccc2c(c1)N(CC(=O)NC1CCCC1)C(=O)C(C)(C)O2	53*	-1	-1	-20	-29
COc1ccccc1C(CNC(=O)c1ccco1)N1CCCC1 (centres undefined)	37*	-5	1	-10	-13
O=C(N/N=C/c1cccc(Oc2ccccc2)c1)c1cc[n+]([O-])cc1	14	-1	-1	-3	4
CC(=O)c1ccc(OCC(O)CN(C)CCOc2ccc(Br)cc2)cc1 (centres undefined)	44*	2	3	-9	-26
Cc1nc(Nc2ccc(S(N)(=O)=O)cc2)oc1C	1	-3	1	10	49*
CCc1nnc(NC(=O)C2CCCN(c3nc(C)cc(C)n3)C2)s1 (centres undefined)	0	-2	3	3	11
CCCCC(=O)Nc1ccc2nc(SCC(=O)N3CCc4ccccc43)sc2c1	.	.	-2	.	3
CCc1ccc(-c2cc(C)no2)cc1S(=O)(=O)NCCc1ccccc1	30*	4	1	-5	-1
CN(C)c1ccc(C(CNC(=O)c2ccc(C(C)(C)C)cc2)N2CCCC2)cc1 (centres undefined)	.	.	0	.	-3
CCN1C(=O)[C@H]2[C@@H](c3ccc(-c4ccc(C(C)=O)cc4)c(OC)c3)N[C@@](Cc3ccccc3)(C(=O)OC)[C@H]2C1=O	32*	1	0	-3	7
O=C(CSC1=NCCN1)Nc1ccccc1[N+](=O)[O-]	-5	-9	0	-15	-17
COc1cc(C2c3c(-c4ccccc4)n[nH]c3C(=O)N2c2ccccc2)ccc1O (centres undefined)	-5	3	0	52*	25
Cc1ccccc1OCc1ccc(-c2nc(C#N)c(N3CCC(C(N)=O)CC3)o2)o1	.	.	0	.	-11
COCCn1nnnc1SCC(=O)c1ccc(F)cc1	39*	-8	1	-19	5
CCN(C(=O)C1CCN(S(=O)(=O)c2ccc3c(c2)oc(=O)n3C)CC1)c1cccc(C)c1	39*	-3	0	-1	4
Cc1ccc(C(=O)Nc2sc3c(c2C(=O)O)CCCCC3)o1	32*	-1	1	4	3
Cc1cccc(C)c1NC(=O)Cn1c(=O)n(Cc2ccc3c(c2)OCO3)c(=O)c2oc3ccccc3c21	.	.	-1	.	1
O=C(CN1CCCCCC1)Nc1ccc(Br)cn1	41*	-5	-1	-3	12
O=C(CC(NC(=O)c1ccccc1Cl)c1ccccc1)Nc1ccc2c(c1)OCO2 (centres undefined)	.	-4	.	-4	.
COc1ccc(-c2nc(CS(=O)(=O)CC(=O)NCc3cccc(F)c3)c(C)o2)cc1	54*	-5	0	-4	-6
Cc1cc(C(=O)COC(=O)c2cc(O)c3ccccc3c2O)c(C)n1CC1CCCO1 (centres undefined)	8	?	2	83*	-3
Cc1cccc(NC(=O)CSc2cn(CC(=O)N3CCOCC3)c3ccccc23)c1C	.	.	0	.	3

Screening results as filed in PubChem.
